Test results as given in PubChem BioAssay.

Experiment: JC-1 mitochondrial signal, unstimulated HepG2 cells – cell-based, JC-1 fluorescence, 24 h, 100 nL compound, profiling panel (AID 1167); note: test concentration not given here
Details: HepG2 mitochondrial potential, higher = more signal
Work on C=CC[C@@H]1C=C[C@H](ON=CC[C@@H]2C=C[C@H](OC(C)=O)[C@@H](COC(C)=O)O2)[C@@H](CO)O1 yielded a z-score of 0.169. C=CC[C@@H]1C=C[C@H](ON=C(C)CCN2CCCc3nc(C)c(C)cc32)[C@@H](CO)O1 showed a z-score of -0.276. CC(=O)OC[C@H]1O[C@H](CC=NO[C@H](C)c2cn([C@@H]3COC[C@H]3O)nn2)C=C[C@@H]1OC(C)=O gave a z-score of 0.00468. CC(=O)OC[C@H]1O[C@H](CCON=C(C)CCN2CCCc3nc(C)c(C)cc32)C=C[C@@H]1OC(C)=O gave a z-score of -0.689. With CO[C@H]1COC(=O)[C@H](CCSC)NC(=O)CC=C[C@@H](C)[C@H](OC)COC(=O)[C@@H](OCc2ccccc2)C=C[C@@H]1C the z-score was 0.247. In the case of CN1CCc2nc(-c3ccccc3)c(-c3ccccc3)cc2C1, the z-score is reported as 0.25. CON=C(C)CCN1CCc2nc(-c3ccccc3)c(-c3ccccc3)cc2C1 showed a z-score of 1.03. In the case of CCN1C(=O)[C@H]2[C@@H]3C(=CC[C@H]2C1=O)C(=O)[C@H]1O[C@H]1[C@H]3O, the z-score is reported as -2.06. With CC(C)C(=O)N[C@H]1CCCN1C(=O)C=Cc1ccccc1 the z-score was -0.541. In the case of CCOC(=O)[C@H](CC(C)C)NC(=O)CCC1CC(OC(=O)NCc2ccc3c(c2)OCO3)CC2(CCCC(COC(=O)NCCC(C)C)O2)O1 (some centres not stated), the z-score is reported as 0.449. In the case of COC(=O)CC=C[C@@H](C)[C@@H](C=NOC[C@@H](O)COCc1ccco1)NS(=O)(=O)c1ccc(C)cc1, the z-score is reported as -1.23. With CON=C(C)CCN1CCCCc2nc(C)c(C)cc21 the z-score was -0.955. For CC(=O)OC[C@H]1O[C@H](CCON=C(C)C)C=C[C@@H]1OC(C)=O, the z-score was -0.331. O=C1CCCC=C1C(O)C1CCCCC1 (configuration not stated) gave a z-score of -0.86. COC(=O)CC=C[C@@H](C)[C@@H](C=NOC[C@@H](C)[C@H](OCc1ccccc1)C(C)C)OC showed a z-score of 0.0695. For COC(=O)[C@H](C)NC(=O)CC=C[C@@H](C)[C@@H]1C=C[C@H](O)[C@@H](CO)O1, the z-score was -0.627. With C[C@@H](c1ccccc1)N1C(=O)[C@H]2[C@H]3[C@H](O)[C@H](O)CC(=NOCc4ccccc4)[C@@H]3CC[C@H]2C1=O the z-score was -0.265. In the case of O=C1[C@H]2[C@H]3[C@H](O)[C@H](O)CC(=NOC[C@@H](O)COCc4ccco4)[C@@H]3CC[C@H]2C(=O)N1Cc1ccc2c(c1)OCO2, the z-score is reported as 1.07. CCCNC(=O)OC[C@H]1O[C@H](CCON=C2C[C@@H](O)[C@@H](O)[C@@H]3[C@@H]4C(=O)N(CC)C(=O)[C@@H]4CC[C@@H]23)C=C[C@@H]1Oc1ccc(OC)cc1 showed a z-score of -1.18. Molecule CC(C)CON=C1C[C@@H](O)[C@@H](O)[C@@H]2[C@@H]3C(=O)N(Cc4ccc5c(c4)OCO5)C(=O)[C@@H]3CC[C@@H]12 has a z-score of 0.367. In the case of COc1ccc(COC(=O)NN=C2C[C@@H](O)[C@@H](O)[C@@H]3[C@@H]4C(=O)N([C@@H](C)c5ccccc5)C(=O)[C@@H]4CC[C@@H]23)cc1, the z-score is reported as -0.697. C[C@@H]1CC[C@H]2C(=O)N3[C@@H](CC[C@@H](C)[C@@H]3c3ccc(Br)cc3)C(=O)N2[C@H]1c1ccc(Br)cc1 gave a z-score of 1.65. CCOC(=O)CCN1C(=O)[C@H]2[C@H]3[C@H](O)[C@H](O)CC(=O)[C@@H]3CC[C@H]2C1=O gave a z-score of -0.385. COC(=O)[C@H](CCSC)NC(=O)CC=C[C@@H](C)CO gave a z-score of 0.705. In the case of CCOC(=O)[C@H](Cc1ccccc1)NC(=O)CCC1CC(OC(=O)NCc2cccc3ccccc23)CC2(CCCC(COC(=O)NCCOc3ccccc3)O2)O1 (some centres not stated), the z-score is reported as 0.161. Work on COc1ccc(COC(=O)NN=C2C[C@@H](O)[C@@H](O)[C@@H]3[C@@H]4C(=O)N(c5cccc(Oc6ccccc6)c5)C(=O)[C@@H]4CC[C@H]23)cc1 yielded a z-score of 0.89. COc1ccc(OC[C@@H]2CC3[C@@H](c4ccc(Br)cc4)[C@H](C)CC[C@H]3C(=O)O2)cc1 (some centres not stated) gave a z-score of -0.96. Molecule COC(=O)[C@H](C)NC(=O)CCC1CC(OC(=O)NCc2cccc3ccccc23)CC2(CCCC(COC(=O)NCCc3ccccc3OC)O2)O1 (some centres not stated) has a z-score of -0.525. For COc1ccc(OC[C@@H](CO)OC)cc1, the z-score was -0.15. Molecule COc1ccc(COC(=O)NN=C2C[C@@H](O)[C@@H](O)[C@@H]3[C@@H]4C(=O)N(C[C@@H]5CCCO5)C(=O)[C@@H]4CC[C@@H]23)cc1 has a z-score of 0.567. Molecule CCOC(=O)[C@H](CC(C)C)NC(=O)CCC1CC(OC(=O)NCc2ccc3c(c2)OCO3)CC2(CCCC(COC(=O)NCCOc3ccccc3)O2)O1 (some centres not stated) has a z-score of -1.66. In the case of C=CC[C@@H]1C=C[C@H](ON=C(C)CCN2CCCCc3nc(C)c(C)cc32)[C@@H](CO)O1, the z-score is reported as -0.874.
